Shown are actives, neighbours in structure and some others; about 2.2% of the full set was active somewhere.
BRCA1 expr up – increases BRCA1 expression; MCF7-BRCA1-FFLuc reporter, luminescence, 48 h; response scale: scaled: vehicle 0%, 10 µM genistein 100%; Potency, µM (series often up to 46.1 µM), for inactives: top-dose activation, most hits filed as activators; 380,000 tested, 1.1% active; AID 624202; also: potency is read from the fitted curve at half-maximal effect; nearly all actives have a fitted effect of over 80% in size
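Compounds are tested at multiple concentrations on MCF7 BRCA1-luciferase reporter cells seeded at 2000 per well; after 48 h, a single luminescence end-point is taken and curves fitted to the normalized data.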
mIDH1 inhibitor – inhibitors of human mutant IDH1 R132H | IDH1-R132H enzyme, NADPH consumption, diaphorase/resazurin fluorescence | Potency, µM (series often up to 76.6 µM), without a hit: at the highest dose activity change, negative = inhibition, actives largely listed as inhibitors | 390,000 tested, 0.093% active; also: potency is read from the fitted curve at half-maximal effect; % is scaled to controls: 0 for no effect and ±100 for the full control effect; nearly all actives have a fitted effect of over 65% in size
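IDH1-R132H (0.5 ug/mL dispensed) in pH 7.5 Tris buffer was preincubated 30 min with compound, then given a substrate mix of 0.016 mM NADPH and 2 mM alpha-KG for 80 min at room temperature; remaining NADPH was read by diaphorase/resazurin fluorescence.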
TrxR1 substrate – rat thioredoxin reductase 1 substrate activity | O89049 | Potency, µM (doses to about 114 µM), without a hit: at the highest dose activity change, negative = substrate turnover | purified TrxR1 substrate turnover, NADPH consumption readout | 390,000 tested, 0.01% active; also: potency is read from the fitted curve at half-maximal effect; % is scaled to controls: 0 for no effect and ±100 for the full control effect; nearly all actives have a fitted effect of over 50% in size
Target sequence (O89049 whole entry, looked up): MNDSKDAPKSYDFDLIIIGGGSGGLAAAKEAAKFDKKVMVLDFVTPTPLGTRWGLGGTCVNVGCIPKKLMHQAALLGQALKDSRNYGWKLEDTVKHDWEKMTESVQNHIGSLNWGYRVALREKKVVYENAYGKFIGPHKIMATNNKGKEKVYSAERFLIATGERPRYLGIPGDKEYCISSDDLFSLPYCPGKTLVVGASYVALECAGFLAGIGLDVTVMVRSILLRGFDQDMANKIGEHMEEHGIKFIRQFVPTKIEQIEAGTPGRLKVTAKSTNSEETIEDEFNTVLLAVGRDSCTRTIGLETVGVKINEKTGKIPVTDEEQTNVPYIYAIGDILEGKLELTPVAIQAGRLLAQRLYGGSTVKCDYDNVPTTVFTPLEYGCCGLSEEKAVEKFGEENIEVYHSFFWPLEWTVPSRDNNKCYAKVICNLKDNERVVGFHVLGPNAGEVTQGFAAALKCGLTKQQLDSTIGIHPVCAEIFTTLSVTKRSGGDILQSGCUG
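Rat TrxR1, dispensed at 90 nM, was prereduced with 400 uM NADPH (final) for 5 min at ~22 deg C, then incubated with compound 15 min before 400 uM selenite. A first-read NADPH fluorescence drop versus no-compound background flagged substrates.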
rTrxR1 inhibitor – inhibitors of rat thioredoxin reductase 1; O89049; recombinant rTrxR1, NADPH fluorescence consumption, selenite substrate; Potency, µM (doses to about 114 µM), without a hit: top-dose activity change, negative = inhibition, actives largely listed as inhibitors; 390,000 tested, 1% active; also: potency is read from the fitted curve at half-maximal effect; % is scaled to controls: 0 for no effect and ±100 for the full control effect; nearly all actives have a fitted effect of over 65% in size
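Rat TrxR1 (90 nM in the dispensed reagent) was pre-reduced with 400 uM NADPH for 5 min at room temperature, then incubated with compound for 15 min. After 400 uM selenite was added, NADPH fluorescence (Ex 340/Em 450 nm) was followed for 8 min.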
Giardia kill – kills Giardia lamblia; Giardia lamblia trophozoite viability; 340,000 tested, 0.15% active; activity change, % at 7.66 µM, hits read low; in the data active = activity change below about -80%; inconclusive = between about -30% and that limit;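 also: parasites exposed to compound for two days anaerobically before the ATP read; % is scaled to controls: 0 for no effect and ±100 for the full control effect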
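Viability, read as ATP luminescence: trophozoites at 100 cells/well, compound added, 48 hrs anaerobic at 37 deg C, then 15-30 min room-temperature development before reading.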
IL2 activator – activates IL-2 in a cell-based reporter assay; IL-2 activation reporter assay, cell-based qHTS; stimulated with anti-CD3/CD4/CD28 beads; in transgenic mouse T cells; activation, % (series mostly up to about 46 µM); 360,000 tested, 0.065% active; in the data active = activation above about 50%; inconclusive = mostly about 30% to 49%; also: 0% is about no effect
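Unstimulated transgenic mouse T cells preincubated 60 min with compound, then stimulated with anti-CD3/anti-CD4-coated beads plus anti-CD28 for 18 h at 37 degrees C. IL-2 response read as EGFP and DsRed fluorescence by plate cytometry.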
Resorufin autofl – autofluorescence interference, mutant IDH1 hit counter-screen; shares compounds with mIDH1 inhibitor; Resorufin detection reagent fluorescence interference, cell-free; inhibition of signal, % at 51.2 µM; 750 tested, under 10 active; AID 623980;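 also: 0% = wells with normal resorufin and full inhibition = wells lacking resorufin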
WT IDH1 inh – wild-type IDH1 (human) inhibition counterscreen; shares compounds with mIDH1 inhibitor; WT IDH1 enzyme, NADPH diaphorase/resazurin fluorescence; Potency, µM (doses to about 115 µM), for the others: at the highest dose activity change, negative = inhibition, most hits filed as inhibitors; 750 tested, 9% active;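 also: potency is read from the fitted curve at half-maximal effect; 0% = full WT IDH1 enzyme control and full inhibition = no enzyme wells; nearly all actives have a fitted effect of over 55% in size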
IDH1 R132H conf – inhibits human mutant IDH1 enzyme in cherrypick confirmation. 750 tested, 83% active. AID 624002. shares compounds with mIDH1 inhibitor. Potency, µM (titrated, usually from 76.6 µM), without a hit: top-dose activity change, negative = inhibition, usual class: inhibitors. IDH1 R132H enzyme, NADPH diaphorase/resazurin fluorescence; also: potency is read from the fitted curve at half-maximal effect; nearly all actives have a fitted effect of over 50% in size
* marks the source's active call; other numbers are inactive results; u = inconclusive; x = not tested or not shown; [ ] = another dose, or the depositor's remark. Unless noted, calls follow the shape of the dose curve; as a rule, active = well fitted curve in the direction sought with a large enough effect; inconclusive = small, poorly fitted or top-dose-only effect, or another doubt; inactive = no such curve, though single readings can be large; an effect the other way counts as inactive or inconclusive.

SMILES	BRCA1 expr up	mIDH1 inhibitor	TrxR1 substrate	rTrxR1 inhibitor	Giardia kill	IL2 activator	Resorufin autofl	WT IDH1 inh	IDH1 R132H conf
Cc1cc(C)c(S(=O)(=O)n2cnc(C)c2)c(C)c1	x	-17%	4%[57.1 µM]	11%[57.1 µM]	x	x	x	x	x
Cc1ccc(OCc2nc(-c3ccccn3)no2)cc1	u	1%	14%	25%	26	-2	x	x	x
CCc1cccc(C)c1Nc1c(-c2ccc(F)cc2)nc2sccn12	x	40µM*	5%	8%	x	x	3	7%	14µM*
CCOc1ccc(-n2cc(-c3ccccc3)c3c(NC4CCCC4)ncnc32)cc1	x	u	-2%[57.1 µM]	3%[57.1 µM]	x	x	-4	-2%	10µM*
O=C(Nc1cccc(F)c1)N1CCC(c2ccccc2)CC1	102%	-2%	-2%	5%	u	-3	x	x	x
Cc1cccc(OCc2nc(CC(=O)Nc3ccc(C)c(C)c3)cs2)c1	x	15%	2%	18%	x	x	x	x	x
CCC(c1nnnn1C1CCCCC1)N(Cc1ccco1)Cc1cc2ccc(OC)cc2[nH]c1=O (configuration not stated)	-92%	u	11%[57.1 µM]	21%[57.1 µM]	25	-1	-5	4%	u
COc1cc(C(=O)NCC(c2ccc3c(c2)OCO3)N2CCOCC2)cc(OC)c1OC (configuration not stated)	x	0%	-3%[57.1 µM]	23%[57.1 µM]	x	x	x	x	x
CCc1cc2c(=O)n(Cc3ccco3)c(SCC(=O)N3CCCc4ccccc43)nc2s1	-30%	u	4%	u	4	-2	3	-2%	u
COC(=O)c1ccc(C(C2C(=O)CC(C)(C)CC2=O)C2C(=O)CC(C)(C)CC2=O)cc1	1%	2%	-2%[57.1 µM]	-46%	-3	1	x	x	x
CC1=C(C(=O)Nc2ccccc2)C(c2ccc(C(=O)O)cc2)n2nc(SCC(=O)c3ccc(C)cc3)nc2N1 (configuration not stated)	x	-4%	3%[57.1 µM]	16%[57.1 µM]	x	x	x	x	x
CCn1c2ccccc2c2cc(/C=N/n3c(-c4cc(C)[nH]n4)n[nH]c3=S)ccc21	-64%	u	4%[57.1 µM]	19%[11.4 µM]	-4	-1	-8	-2%	14µM*
Cc1cc(NC(=O)CCC(=O)N(c2ccccc2)C(C(=O)NC2CCCC2)c2ccccc2C)no1 (configuration not stated)	-6%	37µM*	0%	18%	-17	-4	2	7%	13µM*
Cc1ccc(S(=O)(=O)N2CCN(c3ccnc(-c4cccs4)n3)CC2)cc1	-1%	x	3%	-9%	-21	x	x	x	x
COc1ccc(N2C(=O)CC(Sc3n[nH]c(-c4cccc(C)c4)n3)C2=O)cc1 (configuration not stated)	45%	3%	18%[57.1 µM]	u	8	-4	x	x	x
CCN(CC)S(=O)(=O)c1cc(NC(=O)CNc2cccc(S(=O)(=O)N3CCOCC3)c2)ccc1C	-69%	u	-3%	-6%	15	-1	1	-2%	28µM*
CCN(CC)c1ccc(/C=C(/C#N)C(=O)NC(C)C)o1	61%	-5%	-6%[57.1 µM]	-39%	7	4	x	x	x
